Out of some 5,500 compounds screened, about 2,000 (36%) were called active. Not shown: some 18% with an inconclusive outcome. No stated cut-off is given here; in the data, active means normalized growth mostly below about 0.91 (no sharp cut-off); inconclusive means no clear call, values can overlap the other calls; inactive means mostly above about 0.92. Some of the results follow.
Experiment: chemical genetic growth profiling, strain panel (AID 1159580);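 further: tested at 20 µM; growth read once vehicle control cultures reached saturation at 30 °C; 1 = growth at the plate median or of vehicle wells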
Conditions: S. cerevisiae deletion strains, growth OD

Measured: normalized growth

COC(=O)C1=COC(OC2OC(CO)C(O)C(O)C2O)C2C(C)CC(=O)C12 (configuration not stated)
inactive: locus YAL021C, strain ccr4, stronger effect = lower value 1.03 | locus YAL026C, strain drs2, stronger effect = lower value 1.02 | locus YAL030W, strain snc1, stronger effect = lower value 1.03 | locus YBL061C, strain skt5, stronger effect = lower value 1.02 | locus YBR009C, strain hhf1, stronger effect = lower value 1.01 | locus YBR023C, strain chs3, stronger effect = lower value 1.03 | locus YBR171W, strain sec66, stronger effect = lower value 1.04 | locus YBR231C, strain swc5, stronger effect = lower value 1.04 | locus YBR279W, strain paf1, stronger effect = lower value 1.03 | locus YCL011C, strain gbp2, stronger effect = lower value 1.03 | locus YCL016C, strain dcc1, stronger effect = lower value 1.02 | locus YCL061C, strain MRC1, stronger effect = lower value 1.03 | locus YCL069W, strain vba3, stronger effect = lower value 1.03 | locus YCR088W, strain abp1, stronger effect = lower value 1.03 | locus YDL005C, strain med2, stronger effect = lower value 1.04 | locus YDL040C, strain nat1, stronger effect = lower value 1.03 | locus YDR001C, strain nth1, stronger effect = lower value 1.03 | locus YDR069C, strain doa4, stronger effect = lower value 1.02 | locus YDR137W, strain rgp1, stronger effect = lower value 1.07 | locus YDR159W, strain sac3, stronger effect = lower value 1.01 | locus YDR195W, strain ref2 1.02 | locus YDR297W, strain sur2, stronger effect = lower value 1.02 | locus YDR334W, strain swr1, stronger effect = lower value 1.03 | locus YDR335W, strain msn5, stronger effect = lower value 1.03 | locus YDR392W, strain spt3, stronger effect = lower value 0.935 | locus YEL003W, strain gim4, stronger effect = lower value 1.03 | locus YEL037C, strain rad23, stronger effect = lower value 1.02 | locus YEL061C, strain CIN8 (second series), stronger effect = lower value 1.03 | locus YER015W, strain faa2, stronger effect = lower value 1.04 | locus YER016W, strain bim1, stronger effect = lower value 1.04 | locus YER111C, strain swi4, stronger effect = lower value 1.03 | locus YER155C, strain BEM2 (second series), stronger effect = lower value 1.02 | locus YFR010W, strain ubp6, stronger effect = lower value 1.03 | locus YGL167C, strain pmr1, stronger effect = lower value 1.03 | locus YGL173C, strain kem1, stronger effect = lower value 1.03 | locus YGL227W, strain vid30, stronger effect = lower value 1.03 | locus YGL240W, strain doc1, stronger effect = lower value 1.02 | locus YGL253W, strain hxk2, stronger effect = lower value 1.05 | locus YHR013C, strain ard1, stronger effect = lower value 1.07 | locus YHR027C, strain rpn1, stronger effect = lower value 1.03 | locus YHR142W, strain chs7, stronger effect = lower value 1.04 | locus YJL092W, strain hpr5, stronger effect = lower value 1.03 | locus YJL095W, strain BCK1 (second series), stronger effect = lower value 1.03 | locus YJL115W, strain asf1, stronger effect = lower value 1.02 | locus YJL129C, strain trk1, stronger effect = lower value 1.06 | locus YJL154C, strain vps35, stronger effect = lower value 1.02 | locus YJL164C, strain tpk1, stronger effect = lower value 1.01 | locus YJL166W, strain qcr8, stronger effect = lower value 1.05 | locus YJL187C, strain SWE1, stronger effect = lower value 1.04 | locus YKL160W, strain elf1, stronger effect = lower value 1.04 | locus YKR026C, strain gcn3, stronger effect = lower value 1.03 | locus YKR091W, strain srl3, stronger effect = lower value 1.02 | locus YLL001W, strain dnm1, stronger effect = lower value 1.05 | locus YLL026W, stronger effect = lower value 1.02 | locus YLL041C, strain sdh2, stronger effect = lower value 1.02 | locus YLR027C, strain aat2, stronger effect = lower value 1.02 | locus YLR221C, strain rsa3, stronger effect = lower value 1.03 | locus YLR258W, strain gsy2, stronger effect = lower value 1.01 | locus YLR262C, strain YPT6 (second series), stronger effect = lower value 1.05 | locus YLR320W, strain mms22, stronger effect = lower value 1.04 | locus YLR342W, strain FKS1, stronger effect = lower value 1.03 | locus YLR357W, strain rsc2, stronger effect = lower value 1.05 | locus YLR370C, strain arc18, stronger effect = lower value 1.03 | locus YLR384C, strain iki3, stronger effect = lower value 1.02 | locus YML120C, strain ndi1, stronger effect = lower value 1.03 | locus YMR058W, strain fet3, stronger effect = lower value 1.03 | locus YMR125W, strain sto1, stronger effect = lower value 1.04 | locus YMR129W, stronger effect = lower value 1.03 | locus YMR205C, strain PFK2, stronger effect = lower value 1.05 | locus YMR231W, strain pep5, stronger effect = lower value 1.03 | locus YNL071W, strain lat1, stronger effect = lower value 1.04 | locus YNL209W, strain ssb2, stronger effect = lower value 1.02 | locus YNL248C, strain rpa49, stronger effect = lower value 1.06 | locus YNL322C, strain KRE1 (second series), stronger effect = lower value 1.03 | locus YNR049C, strain mso1, stronger effect = lower value 1.02 | locus YOR001W, strain rrp6, stronger effect = lower value 0.987 | locus YOR070C, strain gyp1, stronger effect = lower value 1.02 | locus YOR080W, strain dia2, stronger effect = lower value 1.02 | locus YOR083W, strain WHI5, stronger effect = lower value 1.04 | locus YOR106W, strain vam3, stronger effect = lower value 1.09 | locus YOR265W, strain rbl2, stronger effect = lower value 1.01 | locus YOR270C, strain vph1, stronger effect = lower value 1.11 | locus YOR290C, strain snf2, stronger effect = lower value 1.03 | locus YPL051W, strain arl3, stronger effect = lower value 1.04 | locus YPL078C, strain atp4, stronger effect = lower value 1.06 | locus YPL106C, strain sse1, stronger effect = lower value 1.01 | locus YPL240C, strain hsp82, stronger effect = lower value 1.02

Reference: PubChem BioAssay AID1159580 (chemical genetic matrix, 2015)
